Measured values published in PubChem BioAssay (NCI).
About 83,000 compounds went through this panel and 20% of them were active in at least one assay; those are over-represented in the sample as a whole.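 Percent growth is the endpoint: 0 to 100 indicates growth inhibition (40 means 60% inhibition), 0 means no net growth, and negative values indicate cell death.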 Unmarked numbers belong to inactive results. Activity calls are given as the source filed them. The calls were made as follows: active = growth percent below 10; inactive = the rest.

Experiments:
Assay in all cases: NCI-60 one-dose screen, 48 h (100 = growth as untreated, 0 = no growth, -100 = all killed)
Details in all cases: 10 µM unless noted
SR leukemia = tested on: SR leukemia
RPMI-8226 leukemia = tested on: RPMI-8226 leukemia
OVCAR-8 ovarian = tested on: OVCAR-8 ovarian
OVCAR-5 ovarian = tested on: OVCAR-5 ovarian
OVCAR-4 ovarian = tested on: OVCAR-4 ovarian
SK-OV-3 ovarian = tested on: SK-OV-3 ovarian
IGROV1 ovarian = tested on: IGROV1 ovarian
OVCAR-3 ovarian = tested on: OVCAR-3 ovarian
HS 578T breast = tested on: HS 578T breast
NCI/ADR-RES ovarian = tested on: NCI/ADR-RES ovarian

Compound	growth (SR leukemia)	growth (RPMI-8226 leukemia)	growth (OVCAR-8 ovarian)	growth (OVCAR-5 ovarian)	growth (OVCAR-4 ovarian)	growth (SK-OV-3 ovarian)	growth (IGROV1 ovarian)	growth (OVCAR-3 ovarian)	growth (HS 578T breast)	growth (NCI/ADR-RES ovarian)
COc1cc2c(cc1OC)-c1ccc3cc4c(cc3c1N(CCCn1ccnc1)C2)OCO4	7.86% (active)	0.821% (active)	44.7%	103%	67.9%	20.7%	38.3%	33.5%	91.5%	94.4%
CCN(CC)CCCC(C)NCc1ccccc1 (stereo not given)	111%	107%	93.7%	97.6%	105%	118%	95.6%	104%	115%	106%
COc1ccc(-c2nc3sc4c(c3c(=O)[nH]2)CCCC4)c2ccccc12	7.04% (active)	11.5%	12.8%	-17.7% (active)	-7.19% (active)	33.7%	37.5%	-64.5% (active)	-0.402% (active)	5.34% (active)
CN(C)c1ccc2cc(-c3ccc(Cl)c(Cl)c3)c(N)nc2c1	-29% (active)	13.3%	21%	55.4%	9.09% (active)	60.4%	42%	31%	62.4%	15.9%
CCCCNC(=O)c1cc(NCc2cc(O)ccc2O)ccc1O	41.1%	19.3%	87.6%	107%	90.8%	85.8%	98.4%	54.2%	88%	95%
CC(=O)Nc1nccs1	111%	102%	103%	84.3%	117%	98.8%	94.7%	99.6%	91.7%	94.3%
CCN(CC)c1ccc(Nc2ccc(CC(=O)c3ccccc3)cc2)cc1	55.3%	49.9%	84.8%	98.3%	87.8%	97.8%	88.4%	84.3%	81.1%	73.6%
CCCCCOC(=O)c1ccc(NC(=O)CNCC(C)C)cc1	82.2%	73.1%	96.1%	98.9%	101%	95.4%	93.4%	101%	96.9%	101%
COc1cc(-c2ccc(N=Nc3c(O)c(C(=O)Nc4ccccc4OC)cc4ccccc34)c(OC)c2)ccc1N=Nc1c(O)c(C(=O)Nc2ccccc2OC)cc2ccccc12	41.8%	97.2%	99.3%	99.6%	98.9%	103%	88.3%	99.3%	84.8%	96.4%
Fc1ccc(Nc2nc3nonc3nc2Nc2ccc(F)cc2)cc1	7.15% (active)	6.64% (active)	8.53% (active)	-16.7% (active)	5.75% (active)	3.75% (active)	32.6%	1.97% (active)	-1.86% (active)	3.98% (active)
COc1ccc(-c2cc(-c3cc(OC)ccc3OC)[nH]c(=O)c2C#N)cc1	14.2%	88.6%	56.6%	116%	68.9%	71.6%	53.3%	21.3%	43.5%	34.2%
CCN(CC)CCOC(=O)N1c2ccccc2Sc2ccccc21	98.6%	85.6%	101%	101%	101%	98%	94.1%	107%	91.7%	96.1%
O=c1oc2ccc(Cl)cc2cc1-c1cs/c(=N/N=C\c2ccc(Cl)cc2)n1/N=C/c1ccc(Cl)cc1	83.4%	103%	96.5%	107%	98.5%	111%	108%	106%	101%	106%
CCCCCCNCc1cc(C(C)(C)C)cc(CNCCCCCC)c1O	-52% (active)	-29.8% (active)	-80.2% (active)	-69.9% (active)	-94.8% (active)	-90.5% (active)	-77.5% (active)	-86.6% (active)	-22.1% (active)	-87.6% (active)
CCNCCNc1cc(-c2ccc(C(F)(F)F)cc2)c(C#N)c2nc3cc(Cl)c(Cl)cc3n12	-49.2% (active)	-41.6% (active)	-64.1% (active)	-92.3% (active)	-81.9% (active)	67.6%	-77.8% (active)	-88.4% (active)	-53.2% (active)	-79.2% (active)
CCN(CCO)CC(=O)c1cc(Cl)cc(Cl)c1Cl	95.4%	97.1%	103%	109%	115%	102%	109%	106%	101%	102%
Cc1c(C)c2c(c(C)c1NC(=O)/C=C\C(=O)O)CCC(C)(CCCC(C)CCCC(C)CCCC(C)C)O2 (stereo not given)	9.98% (active)	30.6%	35.9%	87.6%	39.4%	54.6%	56.8%	43.2%	57.4%	43.1%
CC(=O)OCCc1ccccc1	85.3%	93.5%	98.7%	91.2%	106%	102%	101%	137%	104%	86.3%
CO[C@H]1/C=C/O[C@@]2(C)Oc3c(C)c(O)c4c(c3C2=O)C(=O)C(/C=N/N(c2ccccc2)c2ccccc2)=C(NC(=O)/C(C)=C\C=C\[C@H](C)[C@H](O)[C@@H](C)[C@@H](O)[C@@H](C)[C@H](OC(C)=O)[C@@H]1C)C4=O	-13% (active)	-19.1% (active)	7.09% (active)	-43.7% (active)	9.98% (active)	12.2%	-16.3% (active)	-83% (active)	-0.488% (active)	6.55% (active)
NC(N)=N/N=C(/c1ccccc1)c1ccccc1F	3.14% (active)	-36.8% (active)	45.5%	76.4%	36.7%	19.5%	20.7%	-0.0856% (active)	38.5%	59.6%
CCCNCC(=O)Nc1ccc(C(=O)OC(C)(C)CC)cc1	90.6%	99.8%	104%	111%	118%	105%	99.5%	102%	105%	105%
Cc1c(C(N)=O)sc2nc(C)n(/N=c3\scc(-c4ccccc4)n3Cc3ccccc3)c(=O)c12	12.8%	-10.3% (active)	14.7%	47.9%	33.5%	58.6%	10.9%	4.32% (active)	-14.6% (active)	18.9%
COc1cc2c(cc1OC)-c1ccc3cc4c(cc3c1N(CCCN(C)C)C2)OCO4	15.3%	17.1%	27.5%	60%	52.4%	55.3%	21.7%	48%	45.5%	65.4%
Nc1c(C(=O)c2ccc(Cl)s2)sc2nc3c(cc12)CCCC3	97.3%	90.9%	105%	137%	112%	90.8%	104%	106%	111%	101%
Fc1ccc(Nc2ccc3cc(OCCCN4CCOCC4)ccc3n2)cc1F	8.16% (active)	49.5%	66.8%	56.8%	49.4%	72.8%	72.8%	68.1%	40.6%	59.8%
NC(N)=N/N=C(/c1ccccc1)c1ccc(N)cc1	88.8%	150%	108%	103%	132%	99.3%	127%	112%	150%	106%
CN(C)c1ccc(C#Cc2c(F)cccc2Cl)cc1	94.3%	91.3%	93.2%	99.2%	72%	79%	47.2%	90.6%	94.5%	85.3%
CCc1nc2ccccc2[nH]1	100%	98.9%	101%	110%	112%	105%	130%	119%	94.3%	111%
